Results taken from the supplement of paper PMC10127200.
Where a name gives a salt, the structure may show the parent alone.

Legend:
Assay in all cases: Euclidean distance of Cell Painting phenotypic profile (signed KS, 77 features) to DMSO centroid (dimensionless distance); 5 or 10 uM (library dependent); higher = stronger phenotypic change vs DMSO (phenoactivity)
Conditions in all cases: 48 h
786-O = test system: 786-O
How it was run: (§1)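 Harmony extracted 77 features from 20X confocal images (9 fields/well) of stained cells, scoring each as a signed Kolmogorov-Smirnov statistic against same-plate vehicle wells. The cells, five cancer lines and a healthy fibroblast line, had received library compounds for 48 h at 10 or 5 uM depending on library, with 0.1% DMSO final. Phenoactivity is the Euclidean distance from each plate-position-corrected, correlation-weighted, top-dose replicate-averaged profile to the median vehicle profile.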

A549 = test system: A549
How it was run: as §1

DU145 = test system: DU145
How it was run: as §1

FB = test system: FB
How it was run: as §1

HEPG2 = test system: HEPG2
How it was run: as §1

OVCAR4 = test system: OVCAR4
How it was run: as §1

SMILES | Euclidean distance (786-O) | Euclidean distance (A549) | Euclidean distance (DU145) | Euclidean distance (FB) | Euclidean distance (HEPG2) | Euclidean distance (OVCAR4)
Nc1nc2[nH]cc(CCc3ccc(C(=O)N[C@@H](CCC(=O)O)C(=O)O)cc3)c2c(=O)[nH]1 [Pemetrexed Disodium Hydrate] | 2.12 | 2.97 | 1.28 | 0.937 | 2.46 | 2.8
COc1cc(O)c2c(c1)oc(=O)c1c3cc(O)c(O)cc3oc21 [Wedelolactone] | 1.08 | 1.94 | 1.02 | 2.37 | 2.5 | 2.37
O=c1ncn2nc(Sc3ccc(F)cc3F)ccc2c1-c1c(Cl)cccc1Cl | 1.78 | 0.873 | 1.38 | 1.63 | 1.25 | 1.55
CN(C)c1ccc2nc3ccc(=[N+](C)C)cc-3sc2c1 [Methylene Blue] | 2.57 | 2.62 | 1.71 | 3.26 | 2.63 | 2.92
O=C1CC[C@@H](C(=O)N2CSC[C@H]2C(=O)O)N1 [Pidotimod] | 1.14 | 0.696 | 0.731 | 0.833 | 0.84 | 0.854
CN(C)Cc1c(C(=O)NCCOc2ccc(C(=O)NO)cc2)oc2ccccc12 | 2.9 | 4.31 | 3.96 | 3.8 | 4.14 | 3.47
Nc1ncn([C@@H]2O[C@H](CO)[C@@H](O)[C@H]2O)c(=O)n1 [Azacitidine] | 1.87 | 1.89 | 1.92 | 2.79 | 1.69 | 1.33
CC(C)(C)NC[C@H](O)c1ccc(O)c(CO)c1 [levalbuterol tartrate] | 0.685 | 0.326 | 0.582 | 0.969 | 0.566 | 0.907
CC[C@@]1(O)C(=O)OCc2c1cc1n(c2=O)Cc2cc3cc(O)ccc3nc2-1 [Hydroxy Camptothecine] | 3.83 | 4.01 | 3.99 | 3.74 | 3.55 | 2.89
Nc1ccccc1NC(=O)c1ccc(CNC(=O)OCc2cccnc2)cc1 [Entinostat (MS-275)] | 3.47 | 2.57 | 2.22 | 3.25 | 2.93 | 2.57
COc1ccnc(C[S+]([O-])c2nc3cc(OC(F)F)ccc3[nH]2)c1OC (stereo unspecified) [Pantoprazole sodium] | 0.766 | 0.778 | 1.1 | 1.01 | 1.03 | 0.752
Cc1ccc(NC(=O)c2cccc(C(C)(C)C#N)c2)cc1Nc1ccc2ncn(C)c(=O)c2c1 | 1.3 | 2.03 | 1.98 | 3.42 | 1.53 | 0.804
O=C(NCc1cccc(O)c1)Nc1nc(-c2ccncc2)cs1 | 1.82 | 1.54 | 3.26 | 3.61 | 1.47 | 1.88
CNCCc1ccccn1 [Betahistine 2HCl] | 1.56 | 0.851 | 1.21 | 0.822 | 0.61 | 1.03
O=C(O)c1cn(C2CC2)c2cc(N3CCNCC3)c(F)cc2c1=O [Ciprofloxacin hydrochloride hydrate] | 1.39 | 0.835 | 0.784 | 1.29 | 0.735 | 1.87
CC[C@H]1OC(=O)[C@H](C)[C@@H](O[C@H]2C[C@@](C)(OC)[C@@H](O)[C@H](C)O2)[C@H](C)[C@@H](O[C@@H]2O[C@H](C)C[C@H](N(C)C)[C@H]2O)[C@](C)(O)C[C@@H](C)C(=O)[C@H](C)[C@@H](O)[C@]1(C)O [Erythromycin thiocyanate] | 1.01 | 1.44 | 0.991 | 1.53 | 0.812 | 1.95
CN1CCCN=C1/C=C/c1cccc(O)c1 [Oxantel Pamoate] | 0.869 | 0.907 | 0.598 | 0.7 | 0.882 | 0.824
Cn1cnc(N)c2ncnc1-2 [3-Methyladenine] | 1.21 | 1.11 | 1.58 | 1.28 | 1.37 | 0.677
CS(=O)(=O)CCC#N [Dapansutrile (OLT1177)] | 0.937 | 0.857 | 2.91 | 0.633 | 0.92 | 1.45
CN(C)Cc1ccc(-c2nc3cccc4c3n2CCNC4=O)cc1 | 1.75 | 1.77 | 1.51 | 1.3 | 1.62 | 1.41
Cn1cc(-c2ccc(S(=O)(=O)n3ccc(/C=C/C(=O)Nc4ccccc4N)c3)cc2)cn1 | 2.25 | 2.63 | 2.82 | 2.84 | 3.21 | 3.37
CC(=O)Nc1nc2c(Oc3cc(-c4ccc(C(F)(F)F)cc4)ncn3)cccc2s1 | 0.826 | 0.619 | 0.706 | 0.556 | 0.84 | 0.981
Cc1ccc(Sc2cncc3sc(C(N)=O)cc23)cc1 | 1.1 | 1.05 | 0.78 | 1.61 | 1.24 | 0.995
CCOC(=O)c1ccc(OC(=O)CCCCCNC(=N)N)cc1 [Gabexate Mesylate] | 1.36 | 0.886 | 1.01 | 0.822 | 1.58 | 1.68
C#Cc1cccc(Nc2ncnc3cc(OC)c(OCCCCCCC(=O)NO)cc23)c1 | 3.46 | 4.62 | 2.02 | 3.43 | 1.85 | 1.93
CCCNC(C)C(=O)Nc1ccccc1C (stereo unspecified) [Prilocaine hydrochloride] | 0.697 | 0.662 | 0.635 | 0.843 | 0.473 | 0.791
